Inconclusive results are not listed. Calls of active or inactive are those of the source. Unless noted, calls come from the whole dose curve; as a rule, active = well fitted curve in the direction sought with a large enough effect in the repeat runs; inconclusive = weak or mixed curves; inactive = no such curve, though single readings can be large; an effect the other way counts as inactive or inconclusive.
Tests used:
[1] = qHTS assay to identify small molecule antagonists of the estrogen related receptor (ERR) signaling pathway - cell viability counter screen (AID 1224818);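 note: series mostly up to about 46 µM; viability measured after 17.5 h of compound exposure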
Method in brief: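 Cytotoxicity check run alongside the ERR antagonist screen: cells exposed to test compounds 17.5 h at 37 C, viability taken as CellTiter-Fluor fluorescence intensity.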

[2] = qHTS assay to identify small molecule agonists of the estrogen related receptor (ERR) signaling pathway (AID 1224820)
Method in brief: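 An ERR cell line provided by NTP was seeded at 2,000 cells per well and allowed to settle for 6 h before compounds in DMSO were added. After 18 h at 37 C, luciferase activity was measured by One-Glo luminescence.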

[3] = tested on: estrogen-related receptor alpha (ERRalpha) with PGC-1alpha coactivator, human; assay: qHTS assay to identify small molecule antagonists of the estrogen related receptor signaling pathway with the pleiotropic PPARgamma coactivator (PGC) (AID 1224821; calls by dose curve;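 note: series mostly up to about 46 µM; lower luminescence signal means antagonism of PGC/ERR signalling; nearly all actives have a fitted effect of over 50% in size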)
Method in brief: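 A PGC/ERR cell line supplied by NTP is seeded, allowed 6 h at 37 C, and treated with test compounds in DMSO for 18 h. Signal is then measured as luciferase luminescence using One-Glo.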

[4] = qHTS assay to identify small molecule antagonists of the estrogen related receptor signaling pathway with the pleiotropic PPARgamma coactivator (PGC) cell viability counter screen (AID 1224822;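 note: series mostly up to about 46 µM; viability read after 17.5 h compound exposure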)
Method in brief: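 Viable cell signal (CellTiter-Fluor, 30 min, 37 C/5% CO2) was measured in PGC/ERR cells after a 17.5 h compound incubation.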

[5] = qHTS assay to identify small molecule agonists of the estrogen related receptor signaling pathway with the pleiotropic PPARgamma coactivator (PGC) (AID 1224823)
Method in brief: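 Compounds dissolved in DMSO are added by pin tool to PGC/ERR cells that have settled for 6 h, and incubation continues 18 h at 37 C. Reporter output is measured as One-Glo luminescence.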

Measured: Potency

C=CCN1CCC23c4c5ccc(O)c4O[C@H]2C(=O)CC[C@@]3(O)C1C5 (some centres not stated)
inactive: [1] | [2] | [3] | [4] | [5]

Nc1ccc(CCN2CCN(c3cccc(C(F)(F)F)c3)CC2)cc1
inactive: [1] | [2] | [3] | [4] | [5]

CCCN1CCO[C@@H]2c3cc(O)ccc3OC[C@H]21
inactive: [1] | [2] | [3] | [4] | [5]

NC(Cc1cc(O)c(O)cc1O)C(=O)O (configuration not stated)
inactive: [1] | [2] | [3] | [4] | [5]

C[N+]1(C)CCN(c2ccccc2)CC1
inactive: [1] | [2] | [3] | [4] | [5]

NC(=O)c1ccc(OCC(O)CN2CC=C(c3ccc(F)cc3)CC2)cc1 (configuration not stated)
inactive: [1] | [2] | [3] | [4] | [5]

CC(=O)NCCc1c[nH]c2ccccc12
inactive: [1] | [2] | [3] | [4] | [5]

CP(=O)(O)C1=CCNCC1
inactive: [1] | [2] | [3] | [4] | [5]

Cc1[nH]c2ccc(O)cc2c1CCN
inactive: [1] | [2] | [3] | [4] | [5]

CC(N)Cc1c[nH]c2ccc(O)cc12 (configuration not stated)
inactive: [1] | [2] | [4]

CN1CCc2cc(O)cc3c2[C@H]1Cc1ccc(O)c(O)c1-3
inactive: [1] | [2] | [3] | [5]

— PubChem BioAssay (Tox21)
